Tests used:
Experiment in all cases: log2 ratio of Biotin-Ahx-Ub-VS probe labelling (fragment/DMSO); higher = less target engagement (more negative = stronger competition), active = hit call of the paper (q ≤ 0.05, log2 ratio ≤ -1)
Conditions in all cases: compound concentration: 200 uM; treatment time: 3 h
[1] = molecular target: T1, ALG13 (UniProt Q9NP73)
T1 sequence (whole entry): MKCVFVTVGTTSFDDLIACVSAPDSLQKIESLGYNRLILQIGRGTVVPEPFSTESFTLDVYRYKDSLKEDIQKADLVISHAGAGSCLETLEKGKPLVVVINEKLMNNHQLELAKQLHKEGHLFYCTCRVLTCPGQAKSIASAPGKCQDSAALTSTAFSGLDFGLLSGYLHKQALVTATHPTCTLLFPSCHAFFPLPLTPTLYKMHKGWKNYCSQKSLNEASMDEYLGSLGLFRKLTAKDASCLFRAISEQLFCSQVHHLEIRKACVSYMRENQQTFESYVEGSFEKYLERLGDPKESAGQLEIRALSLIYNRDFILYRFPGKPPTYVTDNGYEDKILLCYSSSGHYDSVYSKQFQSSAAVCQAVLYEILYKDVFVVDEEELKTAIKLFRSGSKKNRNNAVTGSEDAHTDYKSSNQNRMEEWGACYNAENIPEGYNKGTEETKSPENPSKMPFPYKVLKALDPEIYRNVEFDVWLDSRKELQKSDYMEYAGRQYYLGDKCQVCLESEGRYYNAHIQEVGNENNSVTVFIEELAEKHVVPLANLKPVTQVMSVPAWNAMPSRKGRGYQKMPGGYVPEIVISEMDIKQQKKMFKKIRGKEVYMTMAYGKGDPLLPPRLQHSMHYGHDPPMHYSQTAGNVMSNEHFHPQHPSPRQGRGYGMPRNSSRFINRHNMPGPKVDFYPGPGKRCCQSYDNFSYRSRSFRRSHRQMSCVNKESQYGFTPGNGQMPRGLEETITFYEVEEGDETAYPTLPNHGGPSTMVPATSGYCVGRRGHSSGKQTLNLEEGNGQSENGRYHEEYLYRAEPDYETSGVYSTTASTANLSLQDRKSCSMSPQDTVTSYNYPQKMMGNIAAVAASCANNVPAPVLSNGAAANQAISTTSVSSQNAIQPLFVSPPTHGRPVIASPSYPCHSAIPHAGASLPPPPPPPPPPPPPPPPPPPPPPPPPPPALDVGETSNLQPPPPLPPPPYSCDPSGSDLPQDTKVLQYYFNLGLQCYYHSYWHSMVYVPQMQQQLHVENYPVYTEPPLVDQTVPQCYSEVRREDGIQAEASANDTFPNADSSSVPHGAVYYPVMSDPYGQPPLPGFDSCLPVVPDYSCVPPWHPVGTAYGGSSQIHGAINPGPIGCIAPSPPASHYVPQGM
How it was run: (§1)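 HEK293T lysate (495 µg per sample, in Tris/CHAPS/IGEPAL buffer with protease inhibitors) was treated in triplicate with fragment at 200 µM or with DMSO for 3 h. It was then treated with Biotin-Ahx-Ub-VS (0.5 µM final) for 1 h. Labelled DUBs were NeutrAvidin-enriched, digested with LysC and trypsin, and run by diaPASEF LC-MS/MS. Spectronaut label-free quantities were global-median-normalised. Values are average log2 ratios fragment/DMSO by unpaired t-test, using proteins with ≥2 unique peptides.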

[2] = molecular target: ATXN3 (UniProt P54252)
How it was run: as §1

[3] = molecular target: T2, BAP1 (UniProt Q92560)
T2 sequence (whole entry): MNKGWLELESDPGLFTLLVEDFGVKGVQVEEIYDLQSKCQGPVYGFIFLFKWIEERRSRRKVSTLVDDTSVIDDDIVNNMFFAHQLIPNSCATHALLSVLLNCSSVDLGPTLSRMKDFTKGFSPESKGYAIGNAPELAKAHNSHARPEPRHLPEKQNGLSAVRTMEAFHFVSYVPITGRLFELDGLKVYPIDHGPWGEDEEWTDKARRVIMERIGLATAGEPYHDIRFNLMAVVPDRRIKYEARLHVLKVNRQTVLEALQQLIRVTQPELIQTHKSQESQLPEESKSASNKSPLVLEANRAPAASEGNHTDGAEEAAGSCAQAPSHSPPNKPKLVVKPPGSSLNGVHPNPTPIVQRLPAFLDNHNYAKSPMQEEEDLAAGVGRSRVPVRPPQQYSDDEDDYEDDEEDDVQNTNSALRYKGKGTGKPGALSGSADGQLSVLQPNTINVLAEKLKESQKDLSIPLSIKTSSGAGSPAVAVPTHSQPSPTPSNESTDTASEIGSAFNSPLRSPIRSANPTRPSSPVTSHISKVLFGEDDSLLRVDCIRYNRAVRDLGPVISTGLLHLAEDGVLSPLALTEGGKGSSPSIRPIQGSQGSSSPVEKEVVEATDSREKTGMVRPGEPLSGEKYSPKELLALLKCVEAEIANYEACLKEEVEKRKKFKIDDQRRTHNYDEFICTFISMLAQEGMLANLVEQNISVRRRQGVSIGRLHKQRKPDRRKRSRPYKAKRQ
How it was run: as §1

[4] = molecular target: EIF3F (UniProt O00303)
How it was run: as §1

[5] = molecular target: EIF3H (UniProt O15372)
How it was run: as §1

[6] = molecular target: T3, FAM105A (UniProt Q9NUU6)
T3 sequence (whole entry): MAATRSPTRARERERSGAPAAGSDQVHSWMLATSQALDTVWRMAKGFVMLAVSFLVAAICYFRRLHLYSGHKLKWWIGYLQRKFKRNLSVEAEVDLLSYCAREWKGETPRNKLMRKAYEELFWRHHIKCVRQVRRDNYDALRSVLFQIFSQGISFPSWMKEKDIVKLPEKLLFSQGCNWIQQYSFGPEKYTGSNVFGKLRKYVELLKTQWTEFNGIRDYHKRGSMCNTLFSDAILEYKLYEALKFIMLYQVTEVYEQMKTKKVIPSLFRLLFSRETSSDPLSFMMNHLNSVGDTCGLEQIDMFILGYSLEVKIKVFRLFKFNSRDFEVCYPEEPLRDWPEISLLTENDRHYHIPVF
How it was run: as §1

[7] = molecular target: OTUB1 (UniProt Q96FW1)
How it was run: as §1

[8] = molecular target: T4, OTUD4 (UniProt Q01804)
T4 sequence (whole entry): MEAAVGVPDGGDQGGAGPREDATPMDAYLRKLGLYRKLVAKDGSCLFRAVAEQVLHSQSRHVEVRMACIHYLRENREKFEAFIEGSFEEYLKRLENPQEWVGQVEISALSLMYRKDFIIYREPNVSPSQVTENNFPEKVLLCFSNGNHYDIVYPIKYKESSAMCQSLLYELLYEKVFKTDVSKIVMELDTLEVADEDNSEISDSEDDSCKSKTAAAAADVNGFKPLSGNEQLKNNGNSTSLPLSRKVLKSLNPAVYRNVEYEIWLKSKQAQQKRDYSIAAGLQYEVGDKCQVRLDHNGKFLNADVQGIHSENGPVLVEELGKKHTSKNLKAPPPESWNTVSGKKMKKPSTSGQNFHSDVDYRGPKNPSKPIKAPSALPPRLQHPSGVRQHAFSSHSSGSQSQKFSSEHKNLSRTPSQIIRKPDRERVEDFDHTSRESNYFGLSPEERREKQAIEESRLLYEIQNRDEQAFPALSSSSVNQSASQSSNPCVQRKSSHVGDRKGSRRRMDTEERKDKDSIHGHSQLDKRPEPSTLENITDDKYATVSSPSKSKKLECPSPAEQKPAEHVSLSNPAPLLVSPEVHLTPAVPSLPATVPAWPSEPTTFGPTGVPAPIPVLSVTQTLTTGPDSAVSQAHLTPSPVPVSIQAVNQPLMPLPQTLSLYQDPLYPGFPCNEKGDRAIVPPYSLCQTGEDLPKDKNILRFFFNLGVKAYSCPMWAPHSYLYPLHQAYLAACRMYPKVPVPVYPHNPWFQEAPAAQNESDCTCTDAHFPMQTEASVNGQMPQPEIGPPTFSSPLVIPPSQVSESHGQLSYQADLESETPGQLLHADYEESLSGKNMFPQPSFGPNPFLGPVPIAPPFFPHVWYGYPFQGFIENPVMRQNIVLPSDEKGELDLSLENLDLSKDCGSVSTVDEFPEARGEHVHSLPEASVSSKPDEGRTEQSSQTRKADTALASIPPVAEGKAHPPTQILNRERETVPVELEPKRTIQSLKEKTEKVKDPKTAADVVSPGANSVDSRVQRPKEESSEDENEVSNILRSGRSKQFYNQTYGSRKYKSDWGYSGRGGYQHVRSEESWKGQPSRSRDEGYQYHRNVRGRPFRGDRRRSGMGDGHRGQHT
How it was run: as §1

[9] = molecular target: T5, OTUD5 (UniProt Q96G74)
T5 sequence (whole entry): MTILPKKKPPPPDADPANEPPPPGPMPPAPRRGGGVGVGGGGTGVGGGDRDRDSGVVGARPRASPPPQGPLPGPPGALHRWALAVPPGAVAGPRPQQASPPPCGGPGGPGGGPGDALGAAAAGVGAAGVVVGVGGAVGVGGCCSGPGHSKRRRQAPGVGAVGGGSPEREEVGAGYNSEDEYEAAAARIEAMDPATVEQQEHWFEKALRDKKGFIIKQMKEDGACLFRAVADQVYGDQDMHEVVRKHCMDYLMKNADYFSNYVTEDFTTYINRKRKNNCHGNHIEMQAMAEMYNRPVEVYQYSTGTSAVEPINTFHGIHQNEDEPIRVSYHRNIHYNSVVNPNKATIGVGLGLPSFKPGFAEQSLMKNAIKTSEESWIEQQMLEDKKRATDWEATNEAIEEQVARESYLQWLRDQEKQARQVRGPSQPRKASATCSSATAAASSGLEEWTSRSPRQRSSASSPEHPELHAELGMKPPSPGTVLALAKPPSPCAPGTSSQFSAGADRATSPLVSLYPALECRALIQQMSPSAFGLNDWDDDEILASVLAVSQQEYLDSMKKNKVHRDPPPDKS
How it was run: as §1

Measured: log2 ratio of Biotin-Ahx-Ub-VS probe labelling

Sequence of EIF3H (O15372 whole entry): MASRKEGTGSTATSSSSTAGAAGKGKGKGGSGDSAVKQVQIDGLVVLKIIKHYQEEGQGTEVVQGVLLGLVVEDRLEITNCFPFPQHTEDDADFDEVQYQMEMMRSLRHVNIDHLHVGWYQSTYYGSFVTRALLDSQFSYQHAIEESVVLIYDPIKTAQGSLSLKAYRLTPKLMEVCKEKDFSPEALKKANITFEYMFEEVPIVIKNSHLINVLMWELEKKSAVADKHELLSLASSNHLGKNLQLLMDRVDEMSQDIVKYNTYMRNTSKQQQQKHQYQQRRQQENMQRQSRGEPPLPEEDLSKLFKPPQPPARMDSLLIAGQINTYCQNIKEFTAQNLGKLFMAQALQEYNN
Sequence of OTUB1 (Q96FW1 whole entry): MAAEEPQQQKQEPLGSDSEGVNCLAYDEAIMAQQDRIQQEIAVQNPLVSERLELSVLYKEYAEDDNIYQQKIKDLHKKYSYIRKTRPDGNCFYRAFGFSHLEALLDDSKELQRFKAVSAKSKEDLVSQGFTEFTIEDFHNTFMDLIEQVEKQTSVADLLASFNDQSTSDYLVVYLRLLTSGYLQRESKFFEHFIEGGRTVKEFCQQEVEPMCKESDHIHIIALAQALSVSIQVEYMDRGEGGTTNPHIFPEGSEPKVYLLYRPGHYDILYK
Sequence of ATXN3 (P54252 whole entry): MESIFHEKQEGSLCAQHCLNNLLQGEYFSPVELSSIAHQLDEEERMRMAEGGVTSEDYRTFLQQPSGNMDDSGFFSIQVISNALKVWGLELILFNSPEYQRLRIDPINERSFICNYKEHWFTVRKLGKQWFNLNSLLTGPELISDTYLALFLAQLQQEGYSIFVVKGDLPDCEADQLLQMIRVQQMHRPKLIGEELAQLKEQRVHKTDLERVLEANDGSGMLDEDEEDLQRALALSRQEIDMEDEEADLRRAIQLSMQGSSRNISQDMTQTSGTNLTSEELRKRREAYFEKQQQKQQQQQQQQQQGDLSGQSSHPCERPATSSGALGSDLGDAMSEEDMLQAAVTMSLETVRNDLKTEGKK
Sequence of EIF3F (O00303 whole entry): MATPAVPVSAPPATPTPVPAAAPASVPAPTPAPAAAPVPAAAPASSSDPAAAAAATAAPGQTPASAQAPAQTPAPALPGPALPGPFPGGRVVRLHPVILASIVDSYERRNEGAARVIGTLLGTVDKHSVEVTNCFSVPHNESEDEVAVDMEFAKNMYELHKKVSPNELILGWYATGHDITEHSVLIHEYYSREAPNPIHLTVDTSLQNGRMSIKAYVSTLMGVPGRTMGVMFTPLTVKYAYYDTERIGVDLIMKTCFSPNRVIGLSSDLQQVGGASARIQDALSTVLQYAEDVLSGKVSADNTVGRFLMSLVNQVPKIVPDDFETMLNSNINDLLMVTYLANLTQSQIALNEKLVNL

Cl.O=C(CCl)NCCc1ncc(F)cc1F
inactive: [1] 0.103 | [2] -0.404 | [4] -0.289 | [5] 0.21 | [6] 0.131 | [7] -0.111 | [8] -0.506 | [9] -0.474
active: [3] -1.21

Source: the supplement of paper PMC11732987, “Enantioselective OTUD7B fragment discovery through chemoproteomics screening and high-throughput optimisation” (Communications Chemistry, 2025)
